For 49 molecules, growth rescue results are on record in PubChem BioAssay AID2716 (Broad Institute, 2010).

Structures are written as SMILES. Hit rate of the full screen: of about 320,000 compounds, about 3,300 (1%) were called active.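 How the source made its calls: active means every valid replicate shows activation above 250% relative to neutral control wells; inactive means the rest, any valid replicate at or below 250%.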 What follows is part of a selection rich in actives, with near analogues and random picks from the rest.

The experiment can be described thus: yeast Mot1-301 growth rescue at high temperature, primary screen, SUMOylation pathway inhibitor project, S. cerevisiae, ATP luminescence, 38.5C (AID 2716).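 Further: OY570 slx delta 5 strain wells were the positive control but not used for scaling.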 As to conditions: S. cerevisiae Mot1-301 growth rescue, at 18.8 µM, hits give high values, percent above DMSO median, 100 means doubled.
Turning to `Cc1ccc(NC(=O)Nc2cccnc2)cc1`, the growth rescue was -4.18% (inactive).

Regarding `COc1ccccc1CNC(=O)COC(=O)CNS(=O)(=O)c1ccc(NC(C)=O)cc1`, the growth rescue was -0.994% (inactive).

On to `CCC(C)[C@H]1COCCS(=O)(=O)N1Cc1ccc(C)cc1` (some centres undefined), for which the growth rescue is 881% (active).

On to `COCCCN1C(=O)c2ccc(C(=O)Nc3ccc(OC)cc3OC)cc2C1=O`, for which the growth rescue was 994% (active).

For the molecule `CCCCCc1c(C)nc(N2CCN(Cc3ccc4c(c3)OCO4)CC2)[nH]c1=O`, the growth rescue is -20.3% (inactive).

Turning to `Cc1cc(C)cc(C(=O)NC(CC(N)=O)c2ccc(N3CCC(N4CCCCC4)CC3)c([N+](=O)[O-])c2)c1` (centres undefined), the growth rescue is 855% (active).

As to `O=C(CNS(=O)(=O)c1ccc(Br)s1)NCc1ccc2c(c1)OCO2`, the growth rescue is 17.3% (inactive).

On to `O=C1CCCN2N=C(SCC(=O)Nc3ccc(Br)cc3)SC2=N1`, for which the growth rescue is -5.37% (inactive).

As for `CCN(CCn1cccn1)C(=O)CC1C(=O)NCCN1Cc1cccc(OC)c1OC` (centres undefined), the growth rescue is -10.6% (inactive).

For `O=C(COC(=O)c1ccc(F)cc1)NCCCc1ccccc1`, the growth rescue is -3.97% (inactive).

As to `O=C(Oc1ccccc1Cl)c1ccc(N2CCOCC2)c([N+](=O)[O-])c1`, the growth rescue is 334% (active).

As for `CCOc1ccc2nc(N(CCN(C)C)C(=O)c3ccc4ccccc4c3)sc2c1`, the growth rescue was 74.9% (inactive).

Take `COc1ccccc1-c1nn(Cc2ccccc2)cc1C(=O)N1CCN(c2ncccn2)CC1`: the growth rescue is -5.43% (inactive).

`COc1cccc(-c2nn(-c3ccccc3)cc2/C=C(\C#N)C(=O)NCCCn2ccnc2)c1`: the growth rescue was -1.32% (inactive).

Regarding `CN1CCN(C(=O)C2C3C=CC(C3)C2C(=O)O)CC1` (centres undefined), the growth rescue is 0.946% (inactive).

On to `CCOC(=O)C(NC(C)=O)C(=O)Nc1ccc(OC)cc1` (centres undefined), for which the growth rescue is 5.5% (inactive).

On to `Cc1ccc(C)c(S(=O)(=O)N2CCN(c3ncnc4sccc34)CC2)c1`, for which the growth rescue is -2.33% (inactive).

As to `COc1ccc(N2CC(C(=O)NCCS(=O)(=O)N3CCN(c4ccccc4)CC3)CC2=O)cc1` (centres undefined), the growth rescue is 3.93% (inactive).

Take `CC(C)(C)c1ccc(C(=O)NNC(=O)Cc2ccccc2)cc1`: the growth rescue was 10.6% (inactive).

On to `CC(C)[C@@H]1NC(=O)c2cc([N+](=O)[O-])cc(I)c2NCCC[C@@H](C(=O)NC(CC(=O)O)C(N)=O)NC(=O)[C@H](CO)NC1=O` (some centres undefined), for which the growth rescue is -3.93% (inactive).

On to `CCOC(=O)C1=C(C)NC(C)=C(C(=O)OCC)C1C1=COCCO1`, for which the growth rescue was -16.1% (inactive).

As to `COc1ccc(CCN2C(=O)N(c3ccc(OC)cc3)C(=O)C2CC(=O)Nc2ccc(OC)cc2)cc1` (centres undefined), the growth rescue was -12.2% (inactive).

On to `NS(=O)(=O)c1ccc(CNC(=S)NC(=O)c2ccco2)cc1`, for which the growth rescue is -10.3% (inactive).

As to `O=S(=O)(NCCc1ccc(F)cc1)c1cccc2cccnc12`, the growth rescue is -5.12% (inactive).

For `CS(=O)(=O)N(CC(=O)N/N=C/c1ccccn1)c1ccc(Oc2ccccc2)cc1`, the growth rescue is 6.74% (inactive).

In the case of `CCCCNC(=O)c1ccccc1NC(=O)C1=C(C)OCCS1`, the growth rescue is 548% (active).

In the case of `S=C(Nc1ccc(Br)cc1Cl)N1CCC2(CC1)OCCO2`, the growth rescue was 14% (inactive).

`O=C(O)c1c(NC(=O)N2CCCC2)sc2c1CCCC2`: the growth rescue was 2.52% (inactive).

As for `COc1ccc(F)cc1S(=O)(=O)NCC(c1ccc2c(c1)OCO2)N1CCN(C)CC1` (centres undefined), the growth rescue was 72.2% (inactive).

Consider `CSCCC(NC(=O)c1ccccc1)C(=O)N1CCCCCCC1` (centres undefined), for which the growth rescue is -4.42% (inactive).

As to `O=c1[nH]n2c(=O)c3c([nH]c2c1N=Nc1ccccc1)CCC3`, the growth rescue is -13.5% (inactive).

For the molecule `O=c1c2ccccc2nnn1CSc1nnnn1-c1ccccc1`, the growth rescue is 0.362% (inactive).

On to `CCCCNS(=O)(=O)c1ccc(S(=O)(=O)n2cnc3ccccc32)cc1`, for which the growth rescue is -2.08% (inactive).

`CCOC(=O)C1(Cc2cccc(OC)c2)CCN(C(C)COC)CC1` (centres undefined): the growth rescue is 9.8% (inactive).

As to `COc1cccc(/C=C(/CC(=O)Nc2ccc(N3CCOCC3)cc2)c2nc3ccccc3s2)c1`, the growth rescue was 766% (active).

As for `CCC1(CC)NC(=O)N(CC(=O)OCC(=O)NC(=O)c2ccccc2)C1=O`, the growth rescue is 663% (active).

Consider `S=C(Nc1cccc(Cl)c1)Nc1ccc2c(c1)OCCO2`, for which the growth rescue was -16% (inactive).

As to `Cc1ccc(S(=O)(=O)N2CCN(c3ccccc3)CC2)cc1C`, the growth rescue was 11.5% (inactive).

Consider `CCOc1ccc(Oc2nc(C)cc(OC)n2)nn1`, for which the growth rescue was -10.1% (inactive).

On to `COc1ccc(N2C(=O)CC(Sc3n[nH]c(-c4ccc(C)cc4)n3)C2=O)cc1` (centres undefined), for which the growth rescue is 257% (inactive).

On to `CN(NC(=O)c1ccccc1F)c1nc(C(F)(F)F)nc2ccccc12`, for which the growth rescue was 658% (active).

With `O=Cc1ccc(Oc2cccc(C(F)(F)F)c2)nc1`, the growth rescue is 554% (active).

`COc1cc(CC(=O)N2CCC(n3nccc3NC(=O)C3CC3)CC2)cc(OC)c1OC`: the growth rescue was 7.3% (inactive).

As to `COc1ccc(CCNC(=O)CCC(=O)NC2CCCCC2)cc1OC`, the growth rescue was 26.5% (inactive).

Consider `O=C1CC(Sc2ncn[nH]2)C(=O)N1c1ccccc1` (centres undefined), for which the growth rescue is -26.4% (inactive).

Regarding `Cc1nn(Cc2ccc(F)cc2)c(C)c1NC(=O)c1noc2c1CCc1ccccc1-2`, the growth rescue is -2.02% (inactive).

For the molecule `Cn1c(N)c(C(=O)COC(=O)c2ccccc2NCc2ccco2)c(=O)n(C)c1=O`, the growth rescue was 72.4% (inactive).

On to `COc1ccc(/C(C)=N/NC(=O)CCC(=O)Nc2ccc(Cl)cc2Cl)c(OC)c1`, for which the growth rescue is 28.5% (inactive).

On to `CC1CCN(C(=S)NC2CC3CCC2C3)CC1` (centres undefined), for which the growth rescue was 8.2% (inactive).
